The text below walks through data of PubChem BioAssay (Tox21).

“And” between values parts separate entries of the source, which are not always exact repeats. Identical values can stand only once. A number with no mark means an inactive call. Records with an inconclusive call do not appear. The source made the active and inactive calls. Unless noted, calls come from the whole dose curve; as a rule, active = well fitted curve in the direction sought with a large enough effect in the repeat runs; inconclusive = weak or mixed curves; inactive = no such curve, though single readings can be large; an effect the other way counts as inactive or inconclusive. Residues, ends and D or L forms follow the SMILES beside them.

In assay [1] the target is Thyrotropin receptor (Homo sapiens) (UniProt P16473). Briefly: qHTS assay to identify small molecule agonists of the thyroid stimulating hormone receptor (TSHR) signaling pathway (AID 1224843; calls by dose curve; note: nearly all actives have a fitted effect of over 45% in size). The procedure, abridged: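 Using 15 concentrations per compound in triplicate, cAMP production was monitored in TSHR-HEK293 cells after 30 min compound incubation at RT; HTRF reagents followed, with fluorescence intensity recorded after 1 h.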

The nature of assay [2]: qHTS assay to identify small molecule agonists of the hypoxia (HIF-1) signaling pathway - cell viability counter screen (AID 1224844; calls by dose curve; note: nearly all actives have a fitted effect of over 50% in size). The procedure, abridged:
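Viability counter screen: HRE-bla ME-180 cells plated 5 hrs before compound addition, treated 17 hrs at 37C and 5% CO2, then CellTiter-Glo added after the FRET reporter read; luminescence after 30 min.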
For orientation: In qHTS, concentration-response curves come from the screen itself.

Assay [3] can be described thus: qHTS assay to identify small molecule agonists of H2AX (AID 1224845; active = well fitted activation curve with a large enough effect in the signal ratio in the repeat runs, not every such curve was filed as active; the % refers to the signal ratio). A digest of the protocol:
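Wild-type CHO-K1 cells plated overnight, then exposed 3 hr at 37C to compounds at 15 concentrations (0.76% DMSO). Lysed, then HTRF anti-pH2AX(S139)-cryptate/anti-H2AX-d2 detection after 24 hr at room temperature; emissions 665 and 620 nm.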

Assay [4] in a line: qHTS assay to identify small molecule agonists of the hypoxia (HIF-1) signaling pathway (AID 1224846; active = well fitted activation curve with a large enough effect in the signal ratio in the repeat runs, not every such curve was filed as active; the % refers to the signal ratio). The procedure, abridged: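 Agonist mode reporter screen. ME-180 cells stably expressing bla under HRE control received test compounds in DMSO for 17 hrs (37C, 5% CO2), and beta-lactamase activity was then detected with the CCF4-AM FRET substrate.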
Assay [5] can be described thus: qHTS assay to identify small molecule agonists of H2AX - cell viability counter screen (AID 1224847; calls by dose curve; note: top concentration of the series differs between compounds; nearly all actives have a fitted effect of over 30% in size). A digest of the protocol:
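CHO-K1 cells plated overnight at 37C, then exposed 3 h at 37C to compounds at 15 concentrations (0.76% DMSO final). Viability by CellTiter-Glo luminescence after 30 min at room temperature.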

Assay [6] can be described thus: qHTS RealTime-Glo MT Cell Viability Assay in HepG2 cells - 24 hour (AID 1224867). Note: nearly all actives have a fitted effect of over 50% in size. The procedure, abridged:
(§1)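 Cell number in HepG2 cultures estimated from NanoLuc luminescence generated by metabolic reduction of a prosubstrate by living cells. The homogeneous, nonlytic format allowed repeated reads at 0, 8, 16, 24, 32 and 40 h of compound exposure.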

The nature of assay [7]: qHTS RealTime-Glo MT Cell Viability Assay in HEK293 cells - 32 hour (AID 1224868). Note: top concentration of the series differs between compounds; nearly all actives have a fitted effect of over 50% in size. A digest of the protocol: (§2)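 Homogeneous bioluminescent viability format in HEK293 cells (600 cells/well). Following 5 h at 37 C/5% CO2, 23 nL compound was pintooled; the signal was measured repeatedly during 40 h incubation.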
Assay [8] can be described thus: A CellTox Green Cytotoxicity Assay to monitor cytotoxicity in HEK293 cells - 0 hour (AID 1224869). Note: nearly all actives have a fitted effect of over 50% in size. A digest of the protocol: (§3)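 Dead-cell fluorescence measured kinetically: asymmetric cyanine dye, HEK293, 600 cells/well, 5 h settle, 23 nL cpd/DMSO, 37 C, reads 0–40 h every 8 h.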
Assay [9] in a line: qHTS RealTime-Glo MT Cell Viability Assay in HepG2 cells - 40 hour (AID 1224870). Note: nearly all actives have a fitted effect of over 50% in size. A digest of the protocol: (§4)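 HepG2 cells mixed with RealTime-Glo MT reagents (NanoLuc plus cell-permeant prosubstrate) were seeded at 600 cells/well, incubated 5 h at 37 C/5% CO2, then pinned with compounds in DMSO; nonlytic luminescence tracked viability during 40 h treatment.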
Assay [10] in a line: A CellTox Green Cytotoxicity Assay to monitor cytotoxicity in HEK293 cells - 40 hour (AID 1224871). Note: nearly all actives have a fitted effect of over 45% in size. The procedure, abridged:
as §3

Assay [11] in a line: qHTS RealTime-Glo MT Cell Viability Assay in HEK293 cells - 16 hour (AID 1224872). A digest of the protocol:
as §2

Assay [12] can be described thus: qHTS RealTime-Glo MT Cell Viability Assay in HepG2 cells - 8 hour (AID 1224873). Note: nearly all actives have a fitted effect of over 55% in size. The procedure, abridged: as §4
Assay [13] can be described thus: A CellTox Green Cytotoxicity Assay to monitor cytotoxicity in HEK293 cells - 24 hour (AID 1224875). Note: nearly all actives have a fitted effect of over 45% in size. The procedure, abridged:
as §3

Assay [14] is described as follows: A CellTox Green Cytotoxicity Assay to monitor cytotoxicity in HepG2 cells - 16 hour (AID 1224876). Note: nearly all actives have a fitted effect of over 45% in size. A digest of the protocol:
(§5)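 First, HepG2 cells (600/well) mixed with reagent were plated; second, after 5 h at 37 C they received compounds via pintool; third, fluorescence was measured at 0 h through 40 h at 8 h intervals.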

Assay [15] is described as follows: qHTS RealTime-Glo MT Cell Viability Assay in HepG2 cells - 32 hour (AID 1224877). Note: nearly all actives have a fitted effect of over 55% in size. The procedure, abridged:
as §1

A short description of assay [16]: A CellTox Green Cytotoxicity Assay to monitor cytotoxicity in HepG2 cells - 24 hour (AID 1224878). Note: nearly all actives have a fitted effect of over 45% in size. The procedure, abridged: as §5
Assay [17] in a line: A CellTox Green Cytotoxicity Assay to monitor cytotoxicity in HepG2 cells - 40 hour (AID 1224879). Note: nearly all actives have a fitted effect of over 40% in size. The procedure, abridged: as §5
Assay [18] is described as follows: qHTS RealTime-Glo MT Cell Viability Assay in HEK293 cells - 40 hour (AID 1224874). Note: nearly all actives have a fitted effect of over 50% in size. The conditions noted are these: RealTime-Glo luminescence; max response: stronger effect = lower value. The procedure, abridged: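 600 HEK293 cells per well, dispensed already mixed with RealTime-Glo MT reagents. Compound dosing came 5 h later. The same wells were read for luminescence at 0, 8, 16, 24, 32 and 40 h of exposure at 37 C.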

Assay [19] can be described thus: qHTS assay to identify small molecule antagonists of the estrogen related receptor (ERR) signaling pathway from Tox21 library (AID 1224848). Note: nearly all actives have a fitted effect of over 50% in size. Note: potency is the fitted concentration of half-maximal effect. A digest of the protocol: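 Tox21 10K compounds in DMSO tested for ERR pathway antagonism in NTP's ERR cell line; 18 h, 37 C exposure; ONE-Glo luminescence.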
Assay [20] in a line: qHTS assay to identify small molecule agonists of the estrogen related receptor (ERR) signaling pathway from Tox21 library (AID 1224849; calls by dose curve; note: nearly all actives have a fitted effect of over 15% in size). The conditions noted are these: ERR reporter cell line, ONE-Glo luciferase, 18 h. A digest of the protocol:
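Quantitative HTS in agonist format: NTP ERR cell line, compounds transferred in DMSO after 6 h plating, 18 h incubation at 37 C, ONE-Glo luminescence endpoint.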
% is set by controls: 0 for no effect and ±100 for the full control effect.

Thyrotropin receptor (Homo sapiens), sequence (P16473 whole entry, looked up): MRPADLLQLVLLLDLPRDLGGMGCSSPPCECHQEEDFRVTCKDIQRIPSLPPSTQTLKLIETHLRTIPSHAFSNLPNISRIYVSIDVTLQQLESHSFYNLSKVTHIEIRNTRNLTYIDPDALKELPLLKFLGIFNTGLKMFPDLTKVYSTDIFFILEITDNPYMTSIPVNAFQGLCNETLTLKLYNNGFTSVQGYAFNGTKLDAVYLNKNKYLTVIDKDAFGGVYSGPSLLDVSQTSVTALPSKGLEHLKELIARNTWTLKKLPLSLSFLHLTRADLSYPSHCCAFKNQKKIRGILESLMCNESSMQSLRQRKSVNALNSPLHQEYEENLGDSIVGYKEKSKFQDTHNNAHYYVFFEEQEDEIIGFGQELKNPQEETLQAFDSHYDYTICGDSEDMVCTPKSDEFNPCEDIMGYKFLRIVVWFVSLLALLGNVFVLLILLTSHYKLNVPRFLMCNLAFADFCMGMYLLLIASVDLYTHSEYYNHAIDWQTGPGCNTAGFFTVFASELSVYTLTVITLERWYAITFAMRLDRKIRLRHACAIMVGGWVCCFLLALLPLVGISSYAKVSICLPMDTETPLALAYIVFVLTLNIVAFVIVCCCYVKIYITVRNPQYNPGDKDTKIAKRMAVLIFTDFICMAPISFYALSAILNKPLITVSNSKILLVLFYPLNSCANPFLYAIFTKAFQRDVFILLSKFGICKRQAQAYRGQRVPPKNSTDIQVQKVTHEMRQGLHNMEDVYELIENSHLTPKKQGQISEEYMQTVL

As to `CC(C)[C@@H]1CC[C@@H](C)C[C@H]1O`, the compound was called inactive in assay [1], in assay [3], in assay [4], in [5], in [8] and in assay [12]. Further, the Potency entry in assay [2], in assay [6], in [7], in assay [9], in assay [10] and in assay [11] was “inactive” in each case. Further, the Potency result in [13], in assay [14], in [15], in assay [16] and in assay [17] was “inactive” throughout.
Consider `C1N2CN3CN1CN(C2)C3`, for which the call in [1], in assay [3], in assay [4], in assay [5], in assay [8] and in assay [12] was inactive. In addition, the Potency result in assay [2], in assay [6], in assay [7], in assay [9], in [10] and in assay [11] was “inactive” in each case. Also, the Potency result in assay [13], in assay [14], in [15], in assay [16] and in [17] was “inactive” in each case.
On to `O=C(O)/C=C\C(=O)O`, for which the call in [1], in assay [3], in [4], in assay [5], in [8] and in assay [12] was inactive. The Potency result in [2], in [6], in assay [7], in [9], in assay [10] and in assay [11] was “inactive” throughout. In addition, the Potency entry in assay [13], in assay [14], in assay [15], in [16] and in assay [17] was “inactive” in each case. The max response in [18] was 3.82% and 7.29% and 0.357%.
As for `CC(C)(Oc1ccc(C2CC2(Cl)Cl)cc1)C(=O)O` (configuration not stated), the call in assay [1], in assay [3], in assay [4], in assay [5], in assay [8] and in assay [12] was inactive. For the same compound, the Potency entry in assay [2], in [6], in assay [7], in assay [9], in assay [10] and in [11] was “inactive” in each case. Moreover, the Potency result in assay [13], in assay [14], in [15], in assay [16] and in assay [17] was “inactive” throughout.
Take `COC(=O)[C@H](Cc1ccccc1)NC(=O)[C@@H](N)CC(=O)O` (H-Asp-Phe-OMe): the compound was called inactive in assay [1], in assay [3], in assay [4], in assay [5], in [8] and in assay [12]. Further, the Potency entry in assay [2], in assay [6], in assay [7], in [9], in [10] and in assay [11] was “inactive” each time. The Potency entry in assay [13], in assay [14], in assay [15], in [16] and in assay [17] was “inactive” each time. The max response in assay [18] is 0.561% and -0.312% and -3.38%.
As to `CCCNC(=O)NS(=O)(=O)c1ccc(Cl)cc1`, the outcome in assay [1], in assay [3], in assay [4], in [5], in assay [8] and in assay [12] was inactive. In addition, the Potency entry in [2], in assay [6], in [7], in assay [9], in assay [11] and in assay [13] was “inactive” each time. For the same compound, the Potency entry in [14], in [15], in assay [16] and in [17] was “inactive” in each case.
Regarding `O=C(O)c1cccnc1`, the compound was classed as inactive in assay [1], in assay [3], in [4], in assay [5], in [8] and in assay [12]. Further, the Potency result in assay [2], in assay [6], in assay [7], in assay [9], in [10] and in assay [11] was “inactive” each time. Further, the Potency entry in assay [13], in assay [14], in [15], in assay [16] and in [17] was “inactive” in each case.
Regarding `NC(=O)NC1NC(=O)NC1=O` (configuration not stated), the compound was called inactive in [1], in [3], in assay [4], in assay [5], in assay [8] and in [12]. Also, the Potency entry in assay [2], in assay [6], in assay [7], in [9], in [11] and in [13] was “inactive” in each case. Further, the Potency entry in [14], in assay [15], in assay [16] and in assay [17] was “inactive” each time.
For the compound `CC1(C)[C@@H]2CC[C@@]1(C)C(=O)C2`, the result in assay [1], in assay [3], in assay [4], in [5], in assay [8] and in assay [12] was inactive. For the same compound, the Potency entry in assay [2], in assay [19], in [6], in assay [7], in [9] and in assay [11] was “inactive” in each case. The Potency entry in [13], in assay [14], in assay [15], in assay [16] and in assay [17] was “inactive” in each case. Moreover, the activity change, positive = activation in assay [20] (at 42.5 µM (top of the series)) is 1.44%; in assay [20] (at 92.4 µM (top of the series)), 5.63% and 2.83%. The max response in assay [18] is 4.23% and 1.62% and -1.8%.
For the compound `O=S(=O)(O)NC1CCCCC1`, the compound was called inactive in [1], in assay [3], in [4], in assay [5], in [8] and in assay [12]. Also, the Potency entry in assay [2], in [6], in [7], in [9], in [11] and in assay [13] was “inactive” each time. Also, the Potency entry in [14], in [15], in assay [16] and in [17] was “inactive” each time.
As to `O=C1CN(/N=C/c2ccc([N+](=O)[O-])o2)C(=O)N1`, the result in assay [1], in assay [3], in assay [4], in [5], in assay [8] and in [12] was inactive. Further, the Potency entry in assay [2], in assay [6], in assay [7], in assay [9], in assay [10] and in assay [11] was “inactive” each time. In addition, the Potency result in assay [13], in assay [14], in [15], in assay [16] and in assay [17] was “inactive” throughout. The Potency in [19] is 19.3 µM (active) and 30.6 µM (active) and 21.1 µM (active). Moreover, the activity change, positive = activation in assay [20] (at 42.5 µM (top of the series)) is -52%; in [20] (at 92.4 µM (top of the series)), -64.2% and -59.1%. Moreover, the max response in assay [18] is -21.3% and -17.7%.
Take `O=C(c1ccccc1)C(O)c1ccccc1` (configuration not stated): the result in [1], in assay [3], in [4], in assay [5], in assay [8] and in [12] was inactive. Besides, the Potency entry in assay [2], in assay [6], in assay [7], in [9], in [11] and in [13] was “inactive” each time. Further, the Potency result in assay [14], in [15], in [16] and in assay [17] was “inactive” throughout. For the same compound, the max response in assay [18] was 5.88% and 18.1% and 4.15%.
For `OCCc1ccccc1`, the compound was called inactive in [1], in assay [3], in assay [4], in assay [5], in assay [8] and in assay [12]. In addition, the Potency entry in assay [2], in [6], in [7], in [9], in assay [11] and in assay [13] was “inactive” throughout. Besides, the Potency entry in [14], in [15], in [16] and in [17] was “inactive” in each case. The max response in [18] is 6.34% and 10.1% and 6.75%.
